Source: PubChem BioAssay
Hits are enriched below; roughly 7.5% of the tested compounds scored in any of these assays.
FMDV antiviral: blocks foot and mouth disease virus. FMDV antiviral cell-based qHTS. Potency, µM (highest dose often 57.9 µM), for inactives: top-dose activity change, negative = inhibition, actives largely listed as inhibitors. 1.2% of 410,000 active. AID 1159524; calls by dose curve; tested in HEK293T cells; note: read-out not given here; potency is the fitted concentration of half-maximal effect; nearly all actives have a fitted effect of over 45% in size
Vaccinia mCherry: inhibitors of vaccinia virus infection (mCherry reporter signal). Vaccinia virus mCherry reporter infection, fluorescence. Potency, µM (series often up to 36.5 µM), inactives show at the highest dose activity change, negative = inhibition, usual class: inhibitors. 0.63% of 310,000 active. AID 720579; calls by dose curve; tested in A549 cells; note: potency is the fitted concentration of half-maximal effect; nearly all actives have a fitted effect of over 35% in size
HCMV antiviral: inhibitors of human cytomegalovirus; HFF cells, HCMV-luciferase reporter, 72 h; active compounds read low; activity change, negative = inhibition, % at 57.5 µM; 4.5% of 410,000 active; AID 1259415; in the data active = activity change below about -60%; inconclusive = no clear call, values can overlap the other calls; inactive = above about -39%
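Luciferase read-out from HCMV-luciferase-infected HFFs (MOI 1 PFU/cell) 72 h post infection at 37C; compounds added after 16 h cell attachment; activity normalized between buffer-only basal and Salinomycin (10uM) inhibitor controls.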
HCV inhibitor: blocks hepatitis C virus | Huh7.5.1 HCVcc-Cre infection, luciferase reporter, 44 h | Potency, µM (top dose mostly 41.8 µM), inactives show at the top dose activity change, negative = inhibition, actives largely listed as inhibitors | 3.4% of 340,000 active; note: potency is the fitted concentration of half-maximal effect
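HCVcc-Cre virus at an moi near 0.5 was added right after compound to cells cultured 4 h from seeding (1,000 cells/well). Luciferase activity was determined 44 h later, 15 min after substrate addition at RT.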
Giardia FBPA inh: blocks Giardia fructose-bisphosphate aldolase activity. A8B2U2. purified Giardia FBPA. Potency, µM (series often up to 59.6 µM), inactives show top-dose activity, negative = inhibition, usual class: inhibitors. 0.71% of 290,000 active. AID 2451; note: potency is the fitted concentration of half-maximal effect; nearly all actives have a fitted effect of over 55% in size
Target sequence (A8B2U2 whole entry, looked up): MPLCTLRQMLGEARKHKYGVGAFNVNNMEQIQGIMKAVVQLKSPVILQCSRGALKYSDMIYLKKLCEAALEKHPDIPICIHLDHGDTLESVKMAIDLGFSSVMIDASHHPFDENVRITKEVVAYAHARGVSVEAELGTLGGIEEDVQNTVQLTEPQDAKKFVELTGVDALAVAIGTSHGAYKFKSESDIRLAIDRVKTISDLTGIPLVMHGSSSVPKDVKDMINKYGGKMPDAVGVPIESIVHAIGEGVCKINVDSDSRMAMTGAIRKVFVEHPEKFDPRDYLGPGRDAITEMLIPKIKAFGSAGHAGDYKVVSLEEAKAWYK
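40 nM FBPA preincubated 10 min at RT with compound (up to 57.5 uM final), then substrate plus GAPDH/TPI/NAD/arsenate coupling and diaphorase/resazurin added. Fluorescence read after 20 min at RT, 525/598 nm.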
VACV Venus inh: vaccinia inhibition (Venus reporter); Potency, µM (top dose mostly 36.5 µM), without a hit: top-dose activity change, negative = inhibition, most hits filed as inhibitors; Vaccinia virus Venus reporter expression, fluorescence; AID 720580; 0.46% of 330,000 active; calls by dose curve; tested in A549 cells; note: potency is the fitted concentration of half-maximal effect; nearly all actives have a fitted effect of over 30% in size
An asterisk follows results filed as active; i = inactive; ? = inconclusive; / = no result shown; + = active, no number; ! = a repeat was not active; [ ] = dose if it differs, or a comment. Unless noted, calls come from the whole dose curve; as a rule, active = well fitted curve in the direction sought with a large enough effect; inconclusive = small, poorly fitted or top-dose-only effect, or another doubt; inactive = no such curve, though single readings can be large; an effect the other way counts as inactive or inconclusive. % is set by controls: 0 for no effect and ±100 for the full control effect.

SMILES	FMDV antiviral	Vaccinia mCherry	HCMV antiviral	HCV inhibitor	Giardia FBPA inh	VACV Venus inh
CSc1cccc(NC(=S)N2CCC(N(C)C3CCCCC3C)CC2)c1 (stereo not drawn)	-20%	-12%	-6	?	6%	-5%
CCOC(=O)c1c(-c2ccccc2)csc1NC(=O)c1nc(S(=O)(=O)CC)ncc1Cl	14µM*	?	-98*	/	/	?
OCCNc1c2ccccc2nc2c(F)c(F)c(F)c(F)c12	22µM*	-8%	-23	?	-10%	4%
COc1cc(C2c3cc4c(cc3C(O[C@@H]3OC5COC(c6cccs6)OC5C(O)C3O)C3COC(=O)C23)OCO4)cc(OC)c1O (stereo partly drawn)	/	/	/	/	-20%	/
O=C(NCc1ccccn1)c1ccc2nc(C3CCCCC3)oc2c1	30%	-15%	-13	5%	8%	-12%
O=C(CCl)Nc1ccc2c(c1)OCO2	?	-20%	-61*	?	-5%	-19%
COC(=O)[C@]12CCCCC=C1N(Cc1ccc3c(c1)OCO3)C(=O)[C@H](CC(=O)N1CCCCC1)C2	-6%	8%	-70*	/	/	-15%
O=C(Nc1cccc2ccccc12)c1ccco1	-4%	i	-4	/	/	11%
CCc1cccc(NC(=O)C2CCN(c3ncnc4sc(C)c(C)c34)CC2)c1	?	/	-39	11µM*	/	/
COc1ccc(C(=O)Nc2ccccc2C(N)=O)cc1	28%	/	127	9%	-7%	/
CN(Cc1cn(C)nc1-c1ccc(Oc2ccccc2)cc1)Cc1cnc2ccccn12	11µM*	/	0	?	-8%	/
CCOC(=O)N1CCC(NS(=O)(=O)c2cc(Br)cc3c2N(C(=O)CC)CC3)CC1	-12%	-16%	-105*	-27%	6%	-9%
COc1cc(C2NC(=S)NC(C)=C2C(=O)Nc2ccc(C)cc2)ccc1O (stereo not drawn)	15%	-15%	-24	-21%	-5%	-4%
CC(C)(C)c1cccc(Cn2nnc3ccccc32)c1O	-28%	?	?	?	/	?
Cc1ccc(C(=O)Nc2cccc(-c3nc(CNC(=O)c4ccc5ccccc5n4)c(C)o3)c2)s1	25%	-13%	/	/	/	0%
CC(NC(=S)Nc1ccc(OC(F)F)cc1OC(F)F)C(C)(C)C (stereo not drawn)	6%	-18%	-24	?	2%	-10%
Cc1ccc(OCCn2cc(C(=O)C3CCCCC3)c3ccccc32)cc1	-15%	-13%	-101*	/	/	-10%
Cc1ccc(OCC(=O)N(C)C2CCCCC2)c([N+](=O)[O-])n1	5%	-2%	-16	20%	/	-12%
CCOc1cc(CNCCc2ccc(S(N)(=O)=O)cc2)ccc1OCc1ccccc1	?	/	?	13µM*	/	/
COc1cc2c(cc1OC)[C@@H](NC(=O)CCC1CCCCC1)[C@H](O)C2	-23%	-6%	0	?	/	-1%
Nn1cc(-c2ccccc2)nc1SCC(=O)Nc1ccc2c(c1)OCO2	23%	-23%	-100*	-8%	-3%	-13%
Cc1cccn2c(=O)c3cc(C(=O)NC(C)c4ccccc4)c(=N)n(CCCn4ccnc4)c3nc12 (stereo not drawn)	-2%	-12%	-68*	-16%	5%	-18%
Cc1nn2c(N3CCOCC3)cc(C(C)C)nc2c1-c1ccccc1	-27%	/	-31	?	0%	/
CC(C)(C)C(=O)/C(=C/c1ccncc1)n1cncn1	11µM*	/	-100*	2.2µM*	3%	/
CCN1/C(=C\C=C\C2=[N+](CC)c3ccccc3C2(C)C)C(C)(C)c2ccccc21	35µM*	/	/	0.56µM*	21%	/
SMILES	FMDV antiviral	Vaccinia mCherry	HCMV antiviral	HCV inhibitor	Giardia FBPA inh	VACV Venus inh
CCOc1ccccc1-c1c2cc(O)c(=O)cc-2oc2cc(O)c(O)cc12	?	i	/	-16%	6.3µM*	/
CSC1=C(C#N)C(=O)NC(c2ccccc2O)S1 (stereo not drawn)	?	-23%	11	19%	-8%	3%
O=C(c1ccc2c(c1)OCCO2)C1CCN(C(=O)c2ccc(F)c(F)c2)CC1	-44%	/	-68*	?	4%	/
CCn1c2ccccc2c2cc(NC(=O)COC(=O)Cc3cn4ccsc4n3)ccc21	-12%	/	16	5.6µM*	-13%	10µM*
CCOc1cccc(/C=N/NC(=O)c2ccc3c(c2)OCCO3)c1O	10%	?	+	?	/	?
O=C(NCc1ccccn1)C(=O)N/N=C/c1ccc2c(c1)OCO2	56%	/	-90*	-2%	-1%	/
CCN(CC)CCNC(=O)c1cc2c(-c3cccc(OC)c3)nn(C)c2s1	0%	-22%	-78*!	13µM*	2%	-17%
COc1ccc(C(=O)NNC(=O)c2ccccn2)cc1	1.8µM*	/	-84*	0%	-7%	/
CCOc1ccccc1NC(=O)Cn1nc2c3cc(F)ccc3n(Cc3cccc(C)c3)cc-2c1=O	-16%	-14%	7	/	/	-21%
O=C(NCc1ccc(Cl)cc1)C1CCN(S(=O)(=O)c2ccc(N3CCCC3=O)cc2)CC1	?	/	?	11µM*	/	/
O=C1/C(=C\c2ccc3c(c2)OCO3)CCC/C1=C/c1ccc2c(c1)OCO2	3%	/	-89*	-5%	-6%	-14%
CC1CCC(NC(=O)c2ccc3c(c2)N(Cc2ccccc2F)C(=O)c2ccccc2S3)CC1 (stereo not drawn)	29%	-21%	67	/	/	-8%
COc1ccc([C@H]2CC(=O)C=C(c3ccnc4ccc(Cl)cc34)C2)cc1	?	-17%	-78*	?	/	?
O=C(Nc1ccc2nccnc2c1)N1CCCCCC1	/	-8%	/	/	/	-8%
CC(=O)c1ccc(N2C(=O)C3C(C2=O)C(C(=O)c2ccc(Cl)cc2)N2CCCC32)cc1 (stereo not drawn)	?	-2%	27	-17%	-9%	25%
O=c1nc(-c2ccccc2)c2cc(SC(F)F)ccc2[nH]1	-22%	-2%	-24	-8%	2%	-21%
